Among all 1,300 compounds or so, about 150 (12%) were called active. Entries that show only a call come without a potency. Roughly 30% stayed inconclusive and do not appear here. Calls come from the whole dose curve; as a rule, active = well fitted cell-killing curve with a large enough effect; inconclusive = small, poorly fitted or top-dose-only effect, or effect the other way; inactive = flat fitted curve, though single readings scatter. Only a selection was taken, and actives are over-represented in it overall.
Potency is the fitted concentration of half-maximal effect.

The test can be described thus: qHTS of small molecules that selectively kill Giardia lamblia: Hit Validation in HepG2 cytotox.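 Note: compound exposure lasted overnight at 37 deg C; nearly all actives have a fitted effect of over 55% in size.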 The conditions noted are these: cell viability; Potency: HepG2 cytotoxicity; series mostly up to 38.3 µM. The source says:
Giardia lamblia is a human pathogen afflicting impoverished nations, and the most common cause of outbreaks of diarrhea in the United States. Giardia has been classified by the CDC as a category B bioterrorism organism. The favored anti giardiasis drugs in the US are metronidazole or tinidazole, compounds that have undesirable side effects. Moreover, increasing resistance to drug regimes and recurrence are a concern. It is thus clear that alternative drug treatments are needed.
In a collaboration between the University of Maryland, College Park and the NIH Chemical Genomics Center, a bioluminescence Giardia viability assay based on the trophozoites' ATP content was developed. This assay is suitable for high throughput screening, and miniaturized the assay for compound screening in 1536-well plates. The goal of the project is to screen the Molecular Libraries Small Molecule Repository (MLSMR) for compounds that selectively kill Giardia trophozoites. This counterscreen looks at the toxicity of the compounds against the human HepG2 cell line.
NIH Chemical Genomics Center [NCGC]
NIH Molecular Libraries Probe Centers Network [MLPCN]
Assay Submitter (PI): Osnat Herzberg, University of Maryland, College Park, MD.
4 uL of HepG2 cells ae dispensed into white 1536-well plates. They are incubated overnight at 37 deg C and then 23 nL of compounds are transferred to the wells with a pintool. Plates are incubated overnight at 37 deg C. 2 uL of ATPLite is added and the plates are incubated for 15 min at room temperature before they are read on the ViewLux for luminiescence.
On the technique in general: In qHTS, concentration-response curves come from the screen itself.
For the compound `Cc1cc([N+](=O)[O-])c2ccccc2[n+]1[O-]`, the Potency is 1170 nM (active).

With `C=CC1CN2CCC1CC2[C@@H](OC(=O)c1ccc(OC)cc1)c1ccnc2ccccc12` (stereo not given in full), the Potency entry is “inactive”.

For `Fc1ccc(C2NCCc3[nH]cnc32)cc1` (stereo not given), the Potency entry is “inactive”.

As to `CCOc1ccc(-n2c(-c3cccs3)nc3ccccc3c2=O)cc1`, the Potency result is “inactive”.

Regarding `COC1/C=C/C=C(\C)Cc2cc(O)c(Cl)c(c2)N(C)C(=O)CC(OC(=O)C(C)C)C2(C)OC2C(C)C2CC1(O)NC(=O)O2` (stereo not given), the Potency entry is “inactive”.

For the compound `CC1CN(c2ccc([N+](=O)[O-])c3cccnc23)CC(C)N1` (stereo not given), the Potency entry was “inactive”.

As for `NN=C(N)N`, the Potency result was “inactive”.

Turning to `CCOC(=O)C1CCCN(c2ccc([N+](=O)[O-])c3nonc23)C1` (stereo not given), the Potency result was “inactive”.

Take `CC(C)(O)C1C2OC(=O)C1C1(O)CC3OC34C(=O)OC2C14C` (stereo not given): the Potency entry is “inactive”.

As for `Cc1nc2c(=O)n(C)c(=O)nc-2n(C)n1`, the Potency was 656 nM (active).

Regarding `CC1=C(N2CC2)C(=O)C(CO)=C(N2CC2)C1=O`, the Potency was 65.6 nM (active).

Consider `C[C@@H]1C[C@@H]([C@H](O)CC2CC(=O)NC(=O)C2)C(=O)[C@@H](C)C1`, for which the Potency entry was “inactive”.

Take `[Hg+][c]1ccccc1`: the Potency was 1850 nM (active).

As for `CCn1nc(/C=C/c2ccccc2)nc2c(=O)n(C)c(=O)nc1-2`, the Potency was 6560 nM (active).

For `C[N+]12CCC(CC1)C(=C(c1ccccc1)c1ccccc1)C2`, the Potency result was “inactive”.

Turning to `CN1CCN(c2ccc([N+](=O)[O-])c3cccnc23)CC1`, the Potency entry is “inactive”.

For the compound `c1ccc2c(c1)[I+]c1ccccc1-2`, the Potency was 82.6 nM (active).

Consider `CN(c1ccccc1)c1ccc([N+](=O)[O-])c2nonc12`, for which the Potency entry was “inactive”.

On to `CCCCn1c(=O)c(C(=O)NCc2ccccc2OC)c(O)c2ccccc21`, for which the Potency result is “inactive”.

Consider `O=c1c2ccccc2nc(/C=C/c2ccc([N+](=O)[O-])o2)n1-c1ccc(O)cc1`, for which the Potency is 3690 nM (active).

Consider `NC(=O)c1cc(N2CC2)c([N+](=O)[O-])cc1[N+](=O)[O-]`, for which the Potency entry was “inactive”.

Take `C[C@H]1C[C@@H](C)C(=O)[C@@H]([C@H](O)CC2CC(=O)NC(=O)C2)C1`: the Potency entry is “inactive”.

Take `CNC(=O)Oc1cccc(-c2cn3cc(Cl)ccc3n2)c1`: the Potency is 1850 nM (active).

On to `Cc1ccc(C(c2nnnn2Cc2ccccc2)N2CC=C(c3ccc(F)cc3)CC2)cc1` (stereo not given), for which the Potency result is “inactive”.

As for `CC(C)c1ccc(N=Nc2c(O)[nH]c(=O)[nH]c2=O)cc1`, the Potency result is “inactive”.

Regarding `COC(=O)c1nc(-c2ccc3c(n2)C(=O)C(N)=C(OC)C3=O)c(N)c(-c2ccc(OC)c(OC)c2O)c1C`, the Potency was 1040 nM (active).

For `CN(C)C(=O)Oc1ccc(Br)c2ccccc12`, the Potency entry was “inactive”.

For the compound `O=c1c2ccccc2nc(/C=C/c2ccc(O)cc2)n1-c1cccc(O)c1`, the Potency entry was “inactive”.

For `CC1CC(C)CC(C)C(O)C(C#N)=CC=CCC(C2CCCC2C(=O)O)OC(=O)CC(O)C(C)C1` (stereo not given), the Potency was 2330 nM (active).

For `O=[N+]([O-])c1ccc(-c2ccccc2)c([As](=O)(O)O)c1`, the Potency entry is “inactive”.

On to `O=[N+]([O-])c1ccc(O)c([N+](=O)[O-])c1`, for which the Potency result is “inactive”.

Consider `COC(COC(N)=O)C1=C(N2CC2)C(=O)C(C)=C(N2CC2)C1=O` (stereo not given), for which the Potency was 185 nM (active).

In the case of `c1ccc2c(c1)[IH]c1ccccc1-2`, the Potency was 92.7 nM (active).

Consider `Cc1nc2ccccc2c(=O)n1-c1cc([N+](=O)[O-])cc([N+](=O)[O-])c1`, for which the Potency entry was “inactive”.

`O=[N+]([O-])c1cc([As](=O)(O)O)ccc1O`: the Potency result was “inactive”.

Values taken from PubChem BioAssay AID588382 (National Center for Advancing Translational Sciences (NCATS), 2011).
